The whole screen tested about 5,500 compounds, of which about 2,000 (36%) were called active. Inconclusive results (about 18%) are left out. Cut-off read from the data, not from the text of the source: active = normalized growth mostly below about 0.91 (no sharp cut-off); inconclusive = no clear call, values can overlap the other calls; inactive = mostly above about 0.92. The list shows a part of the results.
Assay: chemical genetic growth profiling, strain panel (AID 1159580);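 note: tested at 20 µM; growth read once vehicle control cultures reached saturation at 30 °C; 1 = growth at the plate median or of vehicle wells; lower values mean less growth of the strain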
Settings: growth OD

Measured: normalized growth

CC(=O)Oc1c(C)cccc1C(=O)O
inactive: S. cerevisiae deletion strains, locus YJR043C, strain POL32, hits give low values 1 | S. cerevisiae deletion strains, locus YJR075W, strain HOC1, hits give low values 1.01 | S. cerevisiae deletion strains, locus YKL009W, strain mrt4, hits give low values 0.975 | S. cerevisiae deletion strains, locus YKL068W, hits give low values 0.995 | S. cerevisiae deletion strains, locus YKL085W, strain MDH1 (second series), hits give low values 1 | S. cerevisiae deletion strains, locus YKL085W, strain MDH1, hits give low values 1 | S. cerevisiae deletion strains, locus YKL160W, strain elf1, hits give low values 0.994 | S. cerevisiae deletion strains, locus YKL190W, strain CNB1, hits give low values 1.01 | S. cerevisiae deletion strains, locus YKR001C, strain vps1, hits give low values 1.02 | S. cerevisiae deletion strains, locus YKR026C, strain gcn3, hits give low values 0.986 | S. cerevisiae deletion strains, locus YKR091W, strain srl3, hits give low values 1.02 | S. cerevisiae deletion strains, locus YLL001W, strain dnm1, hits give low values 0.986 | S. cerevisiae deletion strains, locus YLL026W, hits give low values 1.01 | S. cerevisiae deletion strains, locus YLL041C, strain sdh2, hits give low values 0.991 | S. cerevisiae deletion strains, locus YLR027C, strain aat2, hits give low values 0.989 | S. cerevisiae deletion strains, locus YLR039C, strain RIC1, hits give low values 1 | S. cerevisiae deletion strains, locus YLR058C, strain SHM2, hits give low values 1.01 | S. cerevisiae deletion strains, locus YLR102C, strain apc9, hits give low values 1.01 | S. cerevisiae deletion strains, locus YLR221C, strain rsa3, hits give low values 1.02 | S. cerevisiae deletion strains, locus YLR258W, strain gsy2, hits give low values 0.999 | S. cerevisiae deletion strains, locus YLR262C, strain YPT6 (second series), hits give low values 1.03 | S. cerevisiae deletion strains, locus YLR262C, strain YPT6, hits give low values 1.05 | S. cerevisiae deletion strains, locus YLR268W, strain sec22, hits give low values 1.01 | S. cerevisiae deletion strains, locus YLR320W, strain mms22, hits give low values 1.03 | S. cerevisiae deletion strains, locus YLR330W, strain CHS5, hits give low values 1 | S. cerevisiae deletion strains, locus YLR342W, strain FKS1 (second series), hits give low values 1.02 | S. cerevisiae deletion strains, locus YLR342W, strain FKS1, hits give low values 1 | S. cerevisiae deletion strains, locus YLR357W, strain rsc2, hits give low values 1.04 | S. cerevisiae deletion strains, locus YLR370C, strain arc18, hits give low values 0.992 | S. cerevisiae deletion strains, locus YLR371W, strain rom2, hits give low values 1.01 | S. cerevisiae deletion strains, locus YLR384C, strain iki3, hits give low values 1.01 | S. cerevisiae deletion strains, locus YLR418C, strain cdc73, hits give low values 1.03 | S. cerevisiae deletion strains, locus YML016C, strain PPZ1, hits give low values 1.02 | S. cerevisiae deletion strains, locus YML032C, strain rad52, hits give low values 1.02 | S. cerevisiae deletion strains, locus YML120C, strain ndi1, hits give low values 1.02 | S. cerevisiae deletion strains, locus YML124C, strain tub3, hits give low values 1.01 | S. cerevisiae deletion strains, locus YMR058W, strain fet3, hits give low values 1.02 | S. cerevisiae deletion strains, locus YMR078C, strain ctf18, hits give low values 1.02 | S. cerevisiae deletion strains, locus YMR125W, strain sto1, hits give low values 1 | S. cerevisiae deletion strains, locus YMR129W, hits give low values 1.02 | S. cerevisiae deletion strains, locus YMR205C, strain PFK2, hits give low values 0.986 | S. cerevisiae deletion strains, locus YMR223W, strain ubp8, hits give low values 1.01 | S. cerevisiae deletion strains, locus YMR231W, strain pep5, hits give low values 1.01 | S. cerevisiae deletion strains, locus YMR263W, strain SAP30, hits give low values 1.01 | S. cerevisiae deletion strains, locus YMR307W, strain GAS1, hits give low values 1.05 | S. cerevisiae deletion strains, locus YNL067W, strain RPL9B, hits give low values 1.01 | S. cerevisiae deletion strains, locus YNL071W, strain lat1, hits give low values 1.02 | S. cerevisiae deletion strains, locus YNL128W, strain TEP1, hits give low values 1.01 | S. cerevisiae deletion strains, locus YNL153C, strain GIM3, hits give low values 1.01 | S. cerevisiae deletion strains, locus YNL209W, strain ssb2, hits give low values 1.01 | S. cerevisiae deletion strains, locus YNL233W, strain BNI4, hits give low values 1.01 | S. cerevisiae deletion strains, locus YNL248C, strain rpa49, hits give low values 1.01 | S. cerevisiae deletion strains, locus YNL250W, strain rad50, hits give low values 1.02 | S. cerevisiae deletion strains, locus YNL271C, strain bni1, hits give low values 1.01 | S. cerevisiae deletion strains, locus YNL298W, strain CLA4, hits give low values 0.987 | S. cerevisiae deletion strains, locus YNL307C, strain MCK1, hits give low values 1.02 | S. cerevisiae deletion strains, locus YNL322C, strain KRE1 (second series), hits give low values 1.01 | S. cerevisiae deletion strains, locus YNL322C, strain KRE1, hits give low values 1.01 | S. cerevisiae deletion strains, locus YNR049C, strain mso1, hits give low values 0.978 | S. cerevisiae deletion strains, locus YNR052C, strain pop2, hits give low values 1.01 | S. cerevisiae deletion strains, locus YOL006C, strain TOP1, hits give low values 1.02 | S. cerevisiae deletion strains, locus YOL012C, strain htz1 1.54 | S. cerevisiae deletion strains, locus YOL147C, strain pex11, hits give low values 1.01 | S. cerevisiae deletion strains, locus YOR001W, strain rrp6, hits give low values 1.01 | S. cerevisiae deletion strains, locus YOR061W, strain CKA2, hits give low values 1 | S. cerevisiae deletion strains, locus YOR069W, strain VPS5, hits give low values 1.01 | S. cerevisiae deletion strains, locus YOR070C, strain gyp1, hits give low values 0.99 | S. cerevisiae deletion strains, locus YOR080W, strain dia2, hits give low values 0.999 | S. cerevisiae deletion strains, locus YOR083W, strain WHI5, hits give low values 1.01 | S. cerevisiae deletion strains, locus YOR106W, strain vam3, hits give low values 1.01 | S. cerevisiae deletion strains, locus YOR136W, strain idh2, hits give low values 1.02 | S. cerevisiae deletion strains, locus YOR144C, strain elg1, hits give low values 1.02 | S. cerevisiae deletion strains, locus YOR184W, strain ser1, hits give low values 1.01 | S. cerevisiae deletion strains, locus YOR265W, strain rbl2, hits give low values 0.993 | S. cerevisiae deletion strains, locus YOR270C, strain vph1, hits give low values 1.06 | S. cerevisiae deletion strains, locus YOR290C, strain snf2, hits give low values 0.99 | S. cerevisiae deletion strains, locus YOR316C, strain cot1, hits give low values 1.02 | S. cerevisiae deletion strains, locus YPL051W, strain arl3, hits give low values 1 | S. cerevisiae deletion strains, locus YPL055C, strain LGE1, hits give low values 1.03 | S. cerevisiae deletion strains, locus YPL078C, strain atp4, hits give low values 1.02 | S. cerevisiae deletion strains, locus YPL106C, strain sse1, hits give low values 1.06 | S. cerevisiae deletion strains, locus YPL240C, strain hsp82, hits give low values 0.973 | S. cerevisiae deletion strains, locus YPL241C, strain CIN2, hits give low values 0.986 | S. cerevisiae deletion strains, locus YPR119W, strain clb2, hits give low values 1 | S. cerevisiae deletion strains, locus YPR141C, strain kar3, hits give low values 1 | S. cerevisiae deletion strains, locus YPR163C, strain tif3, hits give low values 1.01 | S. cerevisiae deletion strains, locus YPR167C, strain met16, hits give low values 1.01 | S. cerevisiae deletion strains, strain wtn01, hits give low values 1 | S. cerevisiae strains, strain wild type, hits give low values 0.993
